SENP8 block-1: human SENP8 protease inhibitors, primary screen, biochemical, fluorescence, Nedd8 protein substrate, uHTS | Sentrin-specific protease 8 (Homo sapiens), Q96LD8 | recombinant SENP8 | inhibition, % at 20 µM | hit rate 0.64% among 360,000 | AID 602440, 2012; in the data active means inhibition mostly above about 40%, no sharp cut-off; inactive means mostly below about 27%
Target sequence (Q96LD8 whole entry, looked up): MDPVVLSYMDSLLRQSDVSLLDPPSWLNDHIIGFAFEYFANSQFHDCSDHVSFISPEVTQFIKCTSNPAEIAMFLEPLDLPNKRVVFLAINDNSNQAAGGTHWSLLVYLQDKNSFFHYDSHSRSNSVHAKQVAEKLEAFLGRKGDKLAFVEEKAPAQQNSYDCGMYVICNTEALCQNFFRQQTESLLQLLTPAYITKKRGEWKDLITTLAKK
C8 TRAIL sens: viability loss with TRAIL in NB7+C8 cells, primary screen, TRAIL sensitizer project, cell-based, ATPlite luminescence | inhibition (viability loss, TRAIL sensitization), % at 10 µM | hit rate 1% among 360,000 | AID 624354, 2012;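 active means compounds causing at least 50% loss of cell viability in the single-dose screen, relative to plate controls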
SENP6 inh: SENP6 protease inhibitors, primary screen, biochemical, luminescence, uHTS. Sentrin-specific protease 6 (Homo sapiens), Q9GZR1. Recombinant SENP6 catalytic domain, aminoluciferin luminescence. inhibition, % at 10 µM. hit rate 1.8% among 330,000;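 active means inhibition above about 50% at the single tested dose, limit read from the data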
Target sequence (Q9GZR1 628-1112 limits assumed): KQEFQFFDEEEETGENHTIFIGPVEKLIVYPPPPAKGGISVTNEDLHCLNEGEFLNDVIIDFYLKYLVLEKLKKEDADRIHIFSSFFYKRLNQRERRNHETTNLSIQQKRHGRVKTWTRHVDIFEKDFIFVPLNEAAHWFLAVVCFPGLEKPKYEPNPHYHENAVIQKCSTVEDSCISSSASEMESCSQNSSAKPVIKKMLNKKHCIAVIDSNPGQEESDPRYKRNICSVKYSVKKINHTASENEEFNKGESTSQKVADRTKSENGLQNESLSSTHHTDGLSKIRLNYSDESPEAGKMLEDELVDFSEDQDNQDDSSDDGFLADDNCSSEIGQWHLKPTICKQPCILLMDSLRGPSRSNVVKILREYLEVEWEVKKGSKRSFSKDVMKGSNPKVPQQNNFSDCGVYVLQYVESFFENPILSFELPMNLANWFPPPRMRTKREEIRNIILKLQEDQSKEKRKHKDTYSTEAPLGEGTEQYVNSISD
SENP7 inh: SENP7 protease inhibitors, primary screen, biochemical, luminescence, uHTS. inhibition, % at 5 µM. AID 434973, 2010. recombinant SENP7, Z-RLRGG-aminoluciferin luminescence, 40 min. hit rate 1.5% among 330,000;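 active means inhibition above about 50% at the single test dose, limit read from the data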
PPC-1+TRAIL kill: compounds killing PPC-1 cancer cells with TRAIL present, primary screen, TRAIL potentiator project, ATPLite luminescence, uHTS | cell killing (% activity), % at 4 µM or 5 µM | PPC-1 cells + TRAIL, ATPLite viability luminescence | hit rate 0.41% among 220,000 | AID 1443, 2008;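 active means cell killing above 50% in the first pass at 4 µM, then a duplicate retest at 5 µM averaging 50% or more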
SENP8 block-2: SENP8 protease inhibitors, primary screen, biochemical, luminescence; hit rate 1.2% among 330,000; Sentrin-specific protease 8 (Homo sapiens), Q96LD8; AID 2540, 2010; inhibition, % at 10 µM; purified SENP8, Z-RLRGG-aminoluciferin cleavage; in the data active means inhibition above about 50%
Each line names hits and unclear results; the compound was inactive in the other large screens; ! = a repeat was not active. Most compounds without a hit are left out; they make up all but 3% or so of the library.

O=C(NCCc1ccc(Cl)cc1)C1CCC(CNc2c(N3CCCCC3)c(=O)c2=O)CC1 (stereo unspecified)	C8 TRAIL sens 51.1
Cc1ccc(S(=O)(=O)N(C)C)cc1NC(=S)Nc1cccc2ccccc12	SENP6 inh 90.4, SENP7 inh 56.5, SENP8 block-2 84.1 (no result: PPC-1+TRAIL kill)
COc1cccc(CNc2nnnn2C)c1	none (no result: PPC-1+TRAIL kill)
CCc1ccc(N2C(=O)Nc3ccccc3C2(O)C(=O)N2CCN(c3ccccn3)CC2)cc1 (stereo unspecified)	none
Cc1cccc(CSc2ncccc2C(=O)O)c1	PPC-1+TRAIL kill 54
CCCC(c1nnnn1CS(=O)(=O)c1ccc(C)cc1)N1CCC(C(N)=O)CC1 (stereo unspecified)	none (no result: PPC-1+TRAIL kill)
O=C(NCc1ccccc1Cl)c1ccc2nc([C@@H]3O[C@H](CO)[C@@H](O)[C@H]3O)[nH]c2c1	none (no result: SENP6 inh, SENP7 inh, PPC-1+TRAIL kill, SENP8 block-2)
Cc1cccnc1Sc1c([N+](=O)[O-])ncn1C	none
O=C(N/N=C/c1cc([N+](=O)[O-])ccc1O)c1ccncc1	none
Cc1cccc(-c2cc3nc(C)cc(C)n3n2)c1	SENP7 inh 78, SENP8 block-2 54
Nc1nc2ccccc2n1C(=O)c1cccs1	SENP7 inh 74, SENP8 block-2 58
O=C(COC(=O)c1ccc[nH]c1=O)c1ccc(Cl)s1	none
O=C(CS(=O)(=O)Cc1ccccc1)N1CCN(c2ccccc2F)CC1	none (no result: PPC-1+TRAIL kill)
Cc1cccc(C(=O)N2CCN(c3ccc([N+](=O)[O-])c(NCc4ccco4)c3)CC2)c1	none
C/C(=N\Nc1ccc(C(=O)c2c(C)cc3ccccn23)cc1[N+](=O)[O-])c1ccc(O)cc1	SENP8 block-1 62
O=C(c1ccc(Cl)cc1)C1CCN(C(=S)Nc2ccccc2)CC1	none (no result: SENP6 inh, SENP7 inh, PPC-1+TRAIL kill, SENP8 block-2)
O=C(CSc1nnc(SCc2ccccc2Cl)s1)N/N=C/c1ccc(C(=O)O)cc1	SENP6 inh 93, SENP8 block-2 83
CCCn1c(N)c(N(CCOC)C(=O)COC(=O)CSc2cc(C)c3ccccc3n2)c(=O)[nH]c1=O	none (no result: PPC-1+TRAIL kill)
CCC(C)C(=O)N1c2ccccc2C(=C2SC(C(=O)OC)=C(C(=O)OC)S2)C(=S)C1(C)C (stereo unspecified)	SENP8 block-1 56
COc1ccccc1/C=C/C1(C(=O)NC2CCCC2)CC(=O)N1c1ccc(C)cc1 (stereo unspecified)	C8 TRAIL sens 59.7
C/C(=N/Nc1ccc(C(=O)c2c(C)cc3ccccn23)cc1[N+](=O)[O-])c1ccc(O)cc1	SENP8 block-1 50 (no result: SENP6 inh, SENP7 inh, PPC-1+TRAIL kill, SENP8 block-2)
Cc1ccc(S(=O)(=O)NC2=C(N3CCN(c4ccccc4F)CC3)C(=O)c3ccccc3C2=O)cc1	SENP8 block-1 46!
COc1ccc(NC(=O)c2cccc(N3C(=O)c4ccc(C(=O)Nc5ccc(OC)c(O)c5)cc4C3=O)c2)cc1O	C8 TRAIL sens 58 (no result: PPC-1+TRAIL kill)
CCOc1ccccc1N(CC(=O)Nc1ccccc1Br)S(=O)(=O)c1ccccc1	none (no result: SENP6 inh, SENP7 inh, PPC-1+TRAIL kill, SENP8 block-2)
Cc1ccc(/C=C2\SC(=S)N(C3CCS(=O)(=O)C3)C2=O)o1 (stereo unspecified)	SENP8 block-1 56
Cc1ccc(S(=O)(=O)NC2=C(N3CCN(Cc4ccccc4)CC3)C(=O)c3ccccc3C2=O)cc1	SENP8 block-1 39
C=C(C(=O)Nc1ccccc1)c1ccc(C)cc1	none (no result: PPC-1+TRAIL kill)
COc1ccc(OC)c2sc(N(CCN(C)C)C(=O)/C=C/c3cccs3)nc12	C8 TRAIL sens 93.3 (no result: PPC-1+TRAIL kill)
CCCn1c(Nc2nc3ccccc3n2C)nc2ccccc21	C8 TRAIL sens 53
Cc1cc(C(=O)COC(=O)c2ccncc2)c(C)n1Cc1ccco1	none
CCOC(=O)Cc1cc(=O)[nH]n(-c2ccccc2)c1=O	none (no result: SENP6 inh, SENP7 inh, PPC-1+TRAIL kill, SENP8 block-2)
Nc1c(S(=O)(=O)c2cccs2)c2nc3ccccc3nc2n1CCc1ccccc1	SENP6 inh 53 (no result: SENP8 block-1, C8 TRAIL sens)
COc1cc(C(=O)Nc2ccc3ccccc3c2)cc(OC)c1OC	none (no result: SENP8 block-1, C8 TRAIL sens, PPC-1+TRAIL kill)
CCN(CC(=O)NCc1ccc(Cl)cc1)C(=O)CCC(=O)c1ccc(F)cc1	none (no result: PPC-1+TRAIL kill)
O=C(NCCNc1ccc2ccccc2c1)c1cccn2c(=O)c3sccc3nc12	SENP6 inh 56.3 (no result: SENP8 block-1, C8 TRAIL sens)
Cc1csc(NC(=S)NC(=O)c2ccccc2)n1	C8 TRAIL sens 72 (no result: PPC-1+TRAIL kill)
C#Cc1ccc(NC(=O)C2(C)CCN2C(=O)CC(c2ccccc2)c2ccccc2)cc1 (stereo unspecified)	C8 TRAIL sens 93 (no result: SENP6 inh, SENP7 inh, PPC-1+TRAIL kill, SENP8 block-2)
O=C(NNc1ccc([N+](=O)[O-])cc1[N+](=O)[O-])C1C2CCCCC21 (stereo unspecified)	none
CCN(CC)S(=O)(=O)c1ccc(C(=O)Nc2cc(S(=O)(=O)N3CCOCC3)ccc2N2CCN(C)CC2)cc1	none (no result: SENP6 inh, SENP7 inh, PPC-1+TRAIL kill, SENP8 block-2)
CN(C)CCCNC(=O)C[C@H]1C[C@H](C(=O)N2CCCCC2)[C@@]2(CCc3ccccc3)c3[nH]c4ccc(Cl)cc4c3CCN2C1=O	C8 TRAIL sens 66.2 (no result: SENP6 inh, PPC-1+TRAIL kill, SENP8 block-2)
CCCN(CCC)c1ccc(/C=C/c2ccc3cc(OCC)ccc3n2)cc1	none (no result: SENP6 inh, SENP7 inh, SENP8 block-2)
CN(CC(=O)Nc1ccc(F)cc1)C(=O)COC(=O)c1nc(Cl)ccc1Cl	none (no result: SENP6 inh, SENP7 inh, PPC-1+TRAIL kill, SENP8 block-2)
Oc1c(CN2CCCCC2)cc(Br)c2cccnc12	SENP8 block-1 53.1, C8 TRAIL sens 50.6
O=C(Cn1nc(C(=O)O)c2ccccc2c1=O)Nc1cc(S(=O)(=O)N2CCOCC2)ccc1Cl	none (no result: PPC-1+TRAIL kill)
O=C(CN1CCN(S(=O)(=O)c2ccc(F)cc2)CC1)Nc1ccc(Cl)c(C(F)(F)F)c1	C8 TRAIL sens 60.0
Nc1ccc(Oc2ccc3nc(-c4ccccc4)c(-c4ccc([N+](=O)[O-])cc4)nc3c2)cc1	SENP8 block-1 43
Cc1ccc(C(=O)OCC(=O)NCCNC(=O)COC(=O)c2ccc(C)s2)s1	none (no result: PPC-1+TRAIL kill)
CC(C)C[C@H](NC(=O)c1nc[nH]c1C(=O)N[C@@H](CCCCNC(=O)OC(C)(C)C)C(=O)OC(C)(C)C)C(=O)OCc1ccccc1	C8 TRAIL sens 63.2 (no result: PPC-1+TRAIL kill)
CCN(CC)CCn1c2c(c(SCC(=O)Nc3nc4ccc(C)cc4s3)nc1=O)CCC2	C8 TRAIL sens 66 (no result: PPC-1+TRAIL kill)
Cc1ccc(C)c(NC(=O)CCC(=O)NN=C2CCCC2)c1	none (no result: PPC-1+TRAIL kill)
CC(C)[C@H]1C(=O)Nc2ccccc2N1C(=O)N[C@@H](Cc1ccccc1)C(=O)N[C@H](Cc1ccccc1)C(=O)O	none (no result: PPC-1+TRAIL kill)
CCOc1cc(C2Nc3cccc4cccc(c34)N2)ccc1O	SENP8 block-1 59
CCC1Sc2ccc(S(=O)(=O)N3CCN(c4ccccc4)CC3)cc2NC1=O (stereo unspecified)	none (no result: PPC-1+TRAIL kill)
CC(=O)C(C(C)=O)C1(O)C(=O)c2ccccc2C1=O	SENP8 block-1 61
Cc1ccc(C)c(N2C(=O)CC(Cc3ccc(Br)cc3)C2=O)c1 (stereo unspecified)	none (no result: PPC-1+TRAIL kill)
